Experimental data published in PubChem BioAssay (Tox21).
Several values for one entry are separate records, joined by “and”; a condition that tells them apart may be missing. Identical values can stand only once. Results filed as inconclusive are left out. Entries that show only a call come without a potency. Where a structure was tested more than once in an assay, its records may differ in their call. Activity calls are given as the source filed them. Unless noted, the call rests on the fitted dose curve; in most records, active means well fitted curve in the direction sought with a large enough effect in the repeat runs; inconclusive means weak or mixed curves; inactive means no such curve, though single readings can be large; an effect the other way counts as inactive or inconclusive.

Tests used:
[1] = qHTS assay to identify small molecule agonists of the peroxisome proliferator-activated receptor delta (PPARd) signaling pathway - cell viability counter screen (AID 743211); further: nearly all actives have a fitted effect of over 55% in size; further: potency means the concentration at half of the fitted maximal effect
How it was run: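 Following 5 h plating at 37 C and 5% CO2, PPARd UAS-bla HEK293H cells took up test compounds for 17 h. Viability was quantified by luminescence 30 min after CellTiter-Glo addition at room temperature.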

[2] = target: Peroxisome proliferator-activated receptor delta (Homo sapiens) (UniProt Q03181); test: qHTS assay to identify small molecule agonists of the peroxisome proliferator-activated receptor delta (PPARd) signaling pathway (AID 743212; calls by dose curve)
How it was run: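 Read-out: beta-lactamase FRET fluorescence after 2 h room-temperature incubation with LiveBLAzer B/G substrate. Cells were HEK293H carrying a UAS-bla reporter for PPARd, treated at 37 C with DMSO-dissolved compounds.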

[3] = qHTS assay to identify small molecule antagonists of the peroxisome proliferator-activated receptor delta (PPARd) signaling pathway - cell viability counter screen (AID 743213); further: nearly all actives have a fitted effect of over 50% in size; further: potency means the concentration at half of the fitted maximal effect
How it was run: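 PPARd-bla HEK293H cells were treated with compounds plus agonist L165041 (300 nM final) for 17 h at 37 C. Viability was then read in the same wells by CellTiter-Glo luminescence after 30 min at room temperature.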

[4] = qHTS assay to identify small molecule agonists of the farnesoid-X-receptor (FXR) signaling pathway - cell viability counter screen (AID 743218); further: nearly all actives have a fitted effect of over 45% in size; further: potency means the concentration at half of the fitted maximal effect
How it was run: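 Quantitative HTS counter screen measuring ATP-based viability via CellTiter-Glo luminescence in HEK 293T cells carrying a UAS-driven beta-lactamase reporter, after 16 h compound exposure at 37 C.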

[5] = qHTS assay to identify small molecule antagonists of the farnesoid-X-receptor (FXR) signaling pathway - cell viability counter screen (AID 743221; active means well fitted cell-killing curve with a large enough effect in the repeat runs, not every such curve was filed as active; further: nearly all actives have a fitted effect of over 50% in size; further: potency means the concentration at half of the fitted maximal effect)
How it was run: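 Compound effects on cell number were measured as CellTiter-Glo luminescence in HEK 293T cells expressing FXR-UAS-bla, after 16 h at 37 C with 50 uM CDCA (final).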

[6] = target: Vitamin D3 receptor (Homo sapiens) (UniProt P11473); test: qHTS assay to identify small molecule agonists of the vitamin D receptor (VDR) signaling pathway (AID 743222; calls by dose curve)
How it was run: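 Tox21 cell reporter format: VDR-bla line, 16 h compound exposure in 5% CO2 at 37C, then fluorescence intensity after 2 h with LiveBLAzer B/G FRET substrate.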

[7] = target: Vitamin D3 receptor (Homo sapiens) (UniProt P11473); test: qHTS assay to identify small molecule antagonists of the vitamin D receptor (VDR) signaling pathway (AID 743223; active means well fitted inhibition curve with a large enough effect in the signal ratio in the repeat runs, not every such curve was filed as active; the % refers to the signal ratio; further: potency means the concentration at half of the fitted maximal effect)
How it was run: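 Beta-lactamase activity in VDR-bla cells is measured by FRET substrate fluorescence (2 h, room temperature) after cells spend 16 h at 37C with test compound and 3 nM final 1alpha,25-dihydroxyvitamin D3.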

[8] = qHTS assay to identify small molecule agonists of the vitamin D receptor (VDR) signaling pathway - cell viability counter screen (AID 743224); further: nearly all actives have a fitted effect of over 50% in size; further: potency means the concentration at half of the fitted maximal effect
How it was run: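 CellTiter-Glo viability readout on VDR-bla cells, measured after 16 h of compound treatment at 37C in the same wells.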

[9] = qHTS assay to identify small molecule antagonists of the vitamin D receptor (VDR) signaling pathway - cell viability counter screen (AID 743225); further: nearly all actives have a fitted effect of over 50% in size; further: potency means the concentration at half of the fitted maximal effect
How it was run: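 In this counter screen, VDR-bla HEK 293T cells receive test compound plus 3 nM final calcitriol for 16 h at 37C. Room-temperature steps of 2 h with the beta-lactamase substrate, then 30 min with CellTiter-Glo, precede the luminescence read.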

[10] = qHTS assay to identify small molecule agonists of the NFkB signaling pathway - cell viability counter screen (AID 1159515; calls by dose curve; further: nearly all actives have a fitted effect of over 55% in size; further: potency means the concentration at half of the fitted maximal effect)
How it was run: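 Tox21 library compounds were tested for cytotoxicity against NFkB-bla ME-180 cells during a 5 hr exposure at 37 C. CellTiter-Glo luminescence served as the viability read-out.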

[11] = qHTS assay to identify small molecule agonists of the endoplasmic reticulum stress response signaling pathway (AID 1159516; active means well fitted activation curve with a large enough effect in the signal ratio in the repeat runs, not every such curve was filed as active; the % refers to the signal ratio)
How it was run: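 Fluorescence at 460 and 530 nm (405 nm excitation) reports beta-lactamase from an ER stress response element in HeLa cells treated 5 hr at 37 C.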

[12] = qHTS assay to identify small molecule agonists of the endoplasmic reticulum stress response signaling pathway - cell viability counter screen (AID 1159517; calls by dose curve; further: nearly all actives have a fitted effect of over 50% in size; further: potency means the concentration at half of the fitted maximal effect)
How it was run: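 Steps: seed 1,500 ESRE-bla HeLa cells per well; incubate overnight at 37 C, 5% CO2; add compounds in DMSO for 5 hr; run FRET substrate 2 hr RT; add CellTiter-Glo, wait 30 min, read luminescence.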

[13] = qHTS assay to identify small molecule antagonists of the retinoid-related orphan receptor gamma (ROR-gamma) signaling pathway - cell viability counter screen (AID 1159520); further: nearly all actives have a fitted effect of over 50% in size; further: potency means the concentration at half of the fitted maximal effect
How it was run: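 Tet-on ROR gamma CHO cells were given compounds for 2 hr, then doxycycline hyclate at 1 uM final, and incubated 16 hr at 37 C. Viability was measured as ATP content by CellTiter-Glo luminescence.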

[14] = qHTS assay to identify small molecule agonists of the AP-1 signaling pathway - cell viability counter screen (AID 1159525; calls by dose curve; further: nearly all actives have a fitted effect of over 55% in size; further: potency means the concentration at half of the fitted maximal effect)
How it was run: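 Same-well cytotoxicity counter screen of the Tox21 10K library in ME-180 cells. The readout is ATP-dependent luminescence after 5 h compound treatment. Data are normalised to DMSO and tetra n-octyl ammonium bromide controls.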

[15] = target: Peroxisome proliferator-activated receptor delta (Homo sapiens) (UniProt Q03181); test: qHTS assay to identify small molecule antagonists of the peroxisome proliferator-activated receptor delta (PPARd) signaling pathway (AID 743215; active means well fitted inhibition curve with a large enough effect in the signal ratio in the repeat runs, not every such curve was filed as active; the % refers to the signal ratio;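 further: cells stimulated with agonist L165041 at 300 nM final during compound exposure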; further: potency means the concentration at half of the fitted maximal effect)
How it was run: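 Here, a reporter line (HEK293H, beta-lactamase under a UAS) measures PPARd signaling. Compounds are tested against agonist L165041 at 300 nM final concentration over 17 h at 37 C, with fluorescence read after substrate.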

[16] = qHTS assay to identify small molecule agonists of the AP-1 signaling pathway (AID 1159526; calls by dose curve)
[17] = target: Retinoic acid receptor RXR-alpha (Homo sapiens) (UniProt P19793); test: qHTS assay to identify small molecule agonists of the RXR signaling pathway (AID 1159527; calls by dose curve; further: nearly all actives have a fitted effect of over 35% in size)
How it was run: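 Fluorescence ratio readout (460 vs 530 nm) from GeneBLAzer RXR-alpha HEK 293T cells after 16 hr compound treatment; cells seeded 5 hr beforehand in low-serum, charcoal-stripped medium.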

[18] = target: Bile acid receptor (Homo sapiens) (UniProt Q96RI1); test: qHTS assay to identify small molecule antagonists of the farnesoid-X-receptor (FXR) signaling pathway (AID 743217; active means well fitted inhibition curve with a large enough effect in the signal ratio in the repeat runs, not every such curve was filed as active; the % refers to the signal ratio)
How it was run: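 Test compounds are pin-transferred onto FXR-bla HEK 293T cells, then chenodeoxycholic acid is added at 50 uM final. After 16 h at 37 °C, LiveBLAzer B/G substrate is applied for 2 h at room temperature and fluorescence read.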

[19] = target: Bile acid receptor (Homo sapiens) (UniProt Q96RI1); test: qHTS assay to identify small molecule agonists of the farnesoid-X-receptor (FXR) signaling pathway (AID 743220; active means well fitted activation curve with a large enough effect in the signal ratio in the repeat runs, not every such curve was filed as active; the % refers to the signal ratio)
How it was run: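 FXR-UAS-bla HEK 293T cells carrying a UAS-driven beta-lactamase reporter were plated for 5 h at 37C/5% CO2, then exposed to DMSO-dissolved Tox21 10K compounds for 16 h at 37C. A LiveBLAzer B/G FRET substrate was loaded for 2 h at room temperature before fluorescence reading.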

[20] = target: Nuclear receptor ROR-gamma (Homo sapiens) (UniProt P51449); test: qHTS assay to identify small molecule antagonists of the retinoid-related orphan receptor gamma (ROR-gamma) signaling pathway (AID 1159521; further: nearly all actives have a fitted effect of over 50% in size; further: potency means the concentration at half of the fitted maximal effect)
How it was run: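 Screening format: cell-based luciferase reporter in CHO cells with doxycycline-inducible RORγ. Compound pre-exposure lasts 2 h, doxycycline is 1 uM final, induction runs 16 h at 37 C, and ONE-Glo luminescence is read.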

Sequence of Retinoic acid receptor RXR-alpha (Homo sapiens) (P19793 whole entry, looked up): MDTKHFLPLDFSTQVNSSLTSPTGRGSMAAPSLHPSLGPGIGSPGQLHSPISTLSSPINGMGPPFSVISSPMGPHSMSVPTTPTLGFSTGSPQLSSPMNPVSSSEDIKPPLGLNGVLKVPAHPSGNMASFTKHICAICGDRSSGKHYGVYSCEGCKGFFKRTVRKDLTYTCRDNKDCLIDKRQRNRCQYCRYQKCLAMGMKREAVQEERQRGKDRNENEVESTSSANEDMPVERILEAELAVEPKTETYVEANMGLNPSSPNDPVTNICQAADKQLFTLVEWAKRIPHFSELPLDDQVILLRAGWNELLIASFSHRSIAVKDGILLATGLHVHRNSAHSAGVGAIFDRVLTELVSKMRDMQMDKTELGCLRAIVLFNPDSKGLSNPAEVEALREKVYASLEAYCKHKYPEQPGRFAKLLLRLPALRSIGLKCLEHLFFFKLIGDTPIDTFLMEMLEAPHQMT
Sequence of Vitamin D3 receptor (Homo sapiens) (P11473 whole entry, looked up): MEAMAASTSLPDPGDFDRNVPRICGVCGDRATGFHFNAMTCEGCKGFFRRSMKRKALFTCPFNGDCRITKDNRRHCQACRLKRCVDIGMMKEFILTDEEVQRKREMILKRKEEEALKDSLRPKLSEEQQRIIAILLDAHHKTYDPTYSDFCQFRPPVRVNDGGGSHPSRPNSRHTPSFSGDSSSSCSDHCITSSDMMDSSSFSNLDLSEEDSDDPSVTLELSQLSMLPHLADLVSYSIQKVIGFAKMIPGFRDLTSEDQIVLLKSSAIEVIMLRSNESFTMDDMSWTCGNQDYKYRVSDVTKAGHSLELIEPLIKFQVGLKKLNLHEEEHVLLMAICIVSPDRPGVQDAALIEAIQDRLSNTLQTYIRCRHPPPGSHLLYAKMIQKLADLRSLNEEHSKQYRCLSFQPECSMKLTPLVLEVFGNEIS
Sequence of Peroxisome proliferator-activated receptor delta (Homo sapiens) (Q03181 whole entry, looked up): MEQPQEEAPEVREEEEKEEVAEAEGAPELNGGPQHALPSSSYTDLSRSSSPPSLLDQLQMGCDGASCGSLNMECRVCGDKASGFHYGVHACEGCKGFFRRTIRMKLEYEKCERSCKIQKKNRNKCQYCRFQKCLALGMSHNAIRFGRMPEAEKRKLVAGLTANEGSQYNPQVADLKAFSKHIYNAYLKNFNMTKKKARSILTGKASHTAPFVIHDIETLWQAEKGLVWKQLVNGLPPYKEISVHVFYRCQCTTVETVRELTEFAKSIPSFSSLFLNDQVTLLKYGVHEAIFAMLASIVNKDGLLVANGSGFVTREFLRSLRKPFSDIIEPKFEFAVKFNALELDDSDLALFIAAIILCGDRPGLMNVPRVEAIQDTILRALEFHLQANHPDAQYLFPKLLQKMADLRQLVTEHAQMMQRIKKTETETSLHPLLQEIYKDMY
Sequence of Bile acid receptor (Homo sapiens) (Q96RI1 whole entry, looked up): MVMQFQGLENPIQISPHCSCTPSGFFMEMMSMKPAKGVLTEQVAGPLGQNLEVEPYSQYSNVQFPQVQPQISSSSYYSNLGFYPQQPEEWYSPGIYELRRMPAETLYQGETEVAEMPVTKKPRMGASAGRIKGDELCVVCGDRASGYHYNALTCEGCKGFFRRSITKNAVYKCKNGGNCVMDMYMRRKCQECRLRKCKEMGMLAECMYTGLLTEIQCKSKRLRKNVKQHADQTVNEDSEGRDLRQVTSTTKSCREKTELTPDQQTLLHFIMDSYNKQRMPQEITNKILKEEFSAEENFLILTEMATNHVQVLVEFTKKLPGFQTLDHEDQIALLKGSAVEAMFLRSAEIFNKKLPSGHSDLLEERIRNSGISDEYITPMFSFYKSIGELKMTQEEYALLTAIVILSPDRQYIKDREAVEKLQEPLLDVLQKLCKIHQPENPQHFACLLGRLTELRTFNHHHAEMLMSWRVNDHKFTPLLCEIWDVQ

Row | Structure (SMILES) | Potency [1] | Potency [2] | Potency [3] | Potency [4] | Potency [5] | outcome [6] | Potency [7] | Potency [8] | Potency [9] | Potency [10] | Potency [11] | Potency [12] | Potency [13] | Potency [14] | Potency [15] | outcome [16] | Potency [17] | Potency [18] | Potency [19] | Potency [20]
1 | COP(=S)(OC)SCn1nnc2ccccc2c1=O | inactive | inactive | inactive | inactive | inactive | inactive | inactive | inactive | inactive | inactive | inactive | inactive | inactive | inactive |  |  |  |  |  | 
2 | Cc1cc(Cl)ccc1N=CN(C)C | inactive | inactive | inactive | inactive |  | inactive | inactive | inactive | inactive | inactive | inactive | inactive | inactive | inactive | inactive | inactive | inactive |  |  | 
3 | CC(C)Nc1nc(Cl)nc(NC(C)C)n1 | inactive |  | inactive | inactive | inactive | inactive | inactive | inactive | inactive | inactive | inactive | inactive | inactive | inactive | inactive | inactive | inactive |  |  | 
4 | CC(C)=CC1C(C(=O)OCc2cccc(Oc3ccccc3)c2)C1(C)C (centres undefined) | inactive |  | inactive | inactive | inactive | inactive | inactive | inactive | inactive | inactive | inactive | inactive | inactive | inactive | inactive | inactive |  | inactive | inactive | 
5 | CC(O)CN(CC(C)O)CC(C)O (centres undefined) | inactive | inactive | inactive | inactive | inactive |  |  | inactive | inactive | inactive | inactive |  | inactive | inactive | inactive | inactive | inactive | inactive | inactive | inactive
6 | CNC(=S)S | inactive | inactive | inactive | inactive | inactive | inactive | inactive | inactive | inactive | inactive | inactive |  | inactive | inactive | inactive | inactive | inactive |  |  | inactive
7 | CC(C)(O)C#N | inactive |  | inactive | inactive | inactive | inactive | inactive | inactive | inactive | inactive | inactive | inactive | inactive | inactive |  | inactive | inactive | inactive | inactive | 
8 | CCOP(=S)(OCC)OP(=S)(OCC)OCC | inactive |  | inactive | inactive | inactive |  |  | inactive | inactive | inactive | inactive | inactive | inactive | inactive | inactive | inactive |  |  | inactive | 
9 | C=CC(=O)OCC(CC)(COC(=O)C=C)COC(=O)C=C | 11 µM (active) |  | 13.8 µM (active) | inactive and 13.8 µM (active) | inactive and 43.6 µM (active) | inactive | 6.92 µM (active) | 20 µM (active) and 11 µM (active) | 20 µM (active) and 17.4 µM (active) | inactive | inactive | inactive and 24.5 µM (active) |  | inactive | 12.6 µM (active) |  |  | inactive |  | 3.15 µM (active) and 6.86 µM (active)
10 | CCCCOCCOC(C)=O | inactive |  | inactive | inactive |  | inactive | inactive | inactive |  | inactive | inactive | inactive | inactive | inactive |  | inactive | inactive | inactive | inactive | 
11 | N#CCCCCC#N | inactive |  | inactive | inactive |  | inactive | inactive | inactive | inactive | inactive | inactive | inactive | inactive | inactive | inactive | inactive | inactive | inactive | inactive | 
12 | CCOP(=S)(OCC)SCn1c(=O)oc2cc(Cl)ccc21 | inactive |  | inactive |  | inactive | inactive | inactive | inactive |  | inactive | inactive | inactive | inactive | inactive |  |  |  | inactive | inactive | 
13 | CCCCCCCCCC(CC)c1ccc(S(=O)(=O)O)cc1 (centres undefined) |  |  |  |  |  |  |  |  |  | 48.9 µM (active) and 21.3 µM (active) |  | inactive and 21.3 µM (active) and 21.9 µM (active) | inactive | 49.5 µM (active) [middle of 4 runs] |  |  |  |  |  | 
14 | COc1ccc(C=O)cc1OC | inactive |  | inactive | inactive | inactive |  |  | inactive |  | inactive | inactive |  | inactive | inactive |  | inactive | inactive |  |  | inactive
15 | CC1(C)Cc2cccc(O)c2O1 | inactive |  | inactive | inactive |  | inactive | inactive | inactive | inactive | inactive | inactive |  | inactive | inactive |  | inactive | inactive |  |  | 
16 | [CH3][Sn]([Cl])([Cl])[Cl] | inactive |  | inactive | inactive |  | inactive | inactive | inactive | inactive | inactive | inactive |  | inactive | inactive | inactive | inactive | inactive |  |  | inactive
17 | N#Cc1c(Cl)c(Cl)c(Cl)c(C#N)c1Cl | 6.79 µM (active) and 6.92 µM (active) |  | 15.2 µM (active) and 5.49 µM (active) | 21.5 µM (active) and 15.5 µM (active) | 24.1 µM (active) and 21.9 µM (active) | inactive |  | 1.91 µM (active) and 1.95 µM (active) | 6.79 µM (active) and 8.71 µM (active) | inactive |  | 5.39 µM (active) and 5.49 µM (active) | 1.51 µM (active) and 864 nM (active) | 7.76 µM (active) |  |  |  |  |  | 1.9 µM (active) and 1.22 µM (active)
